Sequences and labels used below:
T1: UNK ZnF1-3 (human, UniProt Q9C0B0 31-174)
T1 sequence: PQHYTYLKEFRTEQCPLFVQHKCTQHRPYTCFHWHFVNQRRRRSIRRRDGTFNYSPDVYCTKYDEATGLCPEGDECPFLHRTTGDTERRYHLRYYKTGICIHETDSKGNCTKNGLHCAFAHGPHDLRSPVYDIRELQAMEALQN

B1: chr1:185277986:185277987:-_ENSG00000116679_ENST00000392007|hu_mus|FALSE|FALSE (ssRNA)
RNA: GGGAGUUCUACAGUCCGACGAUCCUGCUUGACUCGGUCCAUCUUCAGCUUCUUGGCUGCAGAAUAAACAUCUUUUACUAAUUCCUUAUCAGCUUUCAACUGAGCCGUGUAUGCAUAAUUCAGCAAGACUUCAACAGCUUCUGGCAACAGAGGAUUGAGCAUCA
B2: chr15:80390846:80390847:+_ENSG00000086666_ENST00000559775|hu_hu|FALSE|FALSE (ssRNA)
RNA: GGGAGUUCUACAGUCCGACGAUCCUGUCCUGUAUCUUGAGACAGACAUUAGCUUUCUGCCUUCCCUAUUCUCAUAAGCAGCUACUUAAAAGUUUUGAAUUUUAUGCAAGAAAACAUUUUAAAGCCUUCUGUGUUUUACUGCAGCAACAGAGGAUUGAGCAUCA
B3: chr13:100194382:100194383:-_ENSMUSG00000052727_ENSMUST00000064762|mus_mus|motif|central (ssRNA)
RNA: GGGAGUUCUACAGUCCGACGAUCUCCUGUAAAUGAAAACAUUUGUUAAAAAGUUCAUCUAUGAAAAGUUCUCGAGUAGCGGAAAAAAAAAAAAAAAAAAAAAAAAAUCUUCUGUACAUGUGUUCCCAUGUGUUGAAAUUAAUGCAACAGAGGAUUGAGCAUCA
B4: chr13:100194382:100194383:-_ENSMUSG00000052727_ENSMUST00000064762|mus_mus|FALSE|FALSE (ssRNA)
RNA: B3 RNA with G80U, G81A
B5: chr13:100194382:100194383:-_ENSMUSG00000052727_ENSMUST00000064762|mus_hu|FALSE|FALSE (ssRNA)
RNA: GGGAGUUCUACAGUCCGACGAUCUCCUGUAAAUGAAAACAUUUGUUAAAAAGUUCAUCUAUGAAAAGUUCUCACAUAUCUUAAAAAAAAAAUUCUUCUGUACACUUGUUCCCAUAAUUAUGUUGAAAUUAAUGGAAAAUUUAACAACAGAGGAUUGAGCAUCA
B6: chr11:57926588:57926589:+_ENSMUSG00000020515_ENSMUST00000020822|mus_hu|FALSE|FALSE (ssRNA)
RNA: GGGAGUUCUACAGUCCGACGAUCGUCAAUCCCUUCCUCUUCAUGCUUCUGAAACUGUAGUCCUGAGUUAGCAAGGAGAUCUAUGGAAUCCUGGGAGUACAUGUCCUCUGUAAGGUUAAAUUUGAAAUUGAACUGCCAAGUAUUCAACAGAGGAUUGAGCAUCA
B7: chr4:54876292:54876293:-_ENSG00000109220_ENST00000263921|perfect_dup|motif|central (ssRNA)
RNA: GGGAGUUCUACAGUCCGACGAUCCUAUAAAUAAAGUAAAUGCUAAUCUGGUCGAAAAAUCGGUGUCUUUGGUAAAAAUUCGGUGAGGAUGACAUAUUCCAUCAUGUUAUUCGUUUCACAUUUCCUUUUGCUCAGUCUCCAAUGCAACAGAGGAUUGAGCAUCA
B8: 53612100_53613521_5214_CDS_ENSG00000086758_ENST00000262854|human|control|control (ssRNA)
RNA: GGGAGUUCUACAGUCCGACGAUCAGAGCGAUCAUCAAACCAGCGCCAGUUGUUGCUGUUGGAUUGCAGGUACUUAGUCAUCUGGGCUCUCCUUUUUGAGGAGAUGGCUGUCUUUUCAUAGAAAUCAAUCAGGAGCAACACUGGCAACAGAGGAUUGAGCAUCA
B9: chr1:163117127:163117128:-_ENSG00000143248_ENST00000313961|hu_hu|motif|central (ssRNA)
RNA: GGGAGUUCUACAGUCCGACGAUCGCAGGGUUAUUAUGGAGGAAAUAACUCACAGGAUGAUUUCAUAGCCUGGCUAAAUUACGGCUUGAUUAACUCCUGAUAAAACUCAGAGCGCACAAAGCGAGGCAGAGAAUCCUUUUCCAUCAACAGAGGAUUGAGCAUCA
B10: chr7:140404665:140404666:+_ENSG00000090266_ENST00000247866|hu_hu|hu_hu_hu_mus_False|28_98 (ssRNA)
RNA: GGGAGUUCUACAGUCCGACGAUCUGCUCCUACUCGUAGGCUGAGUCUACAGUGUCAGUCCUCGUCAUCAGGAGGGAUUCCCAGUUCUUCAUCUGUCCACUGUGAAGGAUCAGGAUAUGAAAAGUGACCCAGCACAGCAUCCGACAACAGAGGAUUGAGCAUCA
B11: chr9:34402745:34402746:-_ENSG00000164970_ENST00000297620|hu_hu|motif|central (ssRNA)
RNA: GGGAGUUCUACAGUCCGACGAUCGGGGACGACCAGCCUUGUUCGGGCCAUGACAUUGUUCUUCUUGGGUUGCUGGUUGACAGGGCGGCCCAUGCUGCCAUUCUUCAGGGAGCCCUUCCGGGCCAGCUCCCGCUGCUUCUCCUCCAACAGAGGAUUGAGCAUCA
B12: chr2:153237265:153237266:-_ENSMUSG00000061411_ENSMUST00000109784|mus_mus|mus_mus_mus_hu_False|1_98 (ssRNA)
RNA: GGGAGUUCUACAGUCCGACGAUCAAAAAAAAAAAAAGAAAAGUGUCCUUGUGCCCAAAGUCUCAGGUGCUUGGAGUGUGGCUAGAAACAGCUCUUUUGGAUCCCACCUCUUUCAAAAACAAAAUGUACCAACUGGUAGGCAGGCAACAGAGGAUUGAGCAUCA
B13: chr2:153237265:153237266:-_ENSMUSG00000061411_ENSMUST00000109784|mus_mus|mus_mus_mus_hu_False|98_98 (ssRNA)
RNA: B12 RNA with A137G, G138A, C140G, A141C, G142A
B14: chr2:153237265:153237266:-_ENSMUSG00000061411_ENSMUST00000109784|mus_mus|mus_mus_mus_hu_False|1_108 (ssRNA)
RNA: B12 RNA with A32G, G37A

Positions count from the first letter of the chain named. In all, about 24,000 sequences were measured (“enrichment r”: median about 0.99, highest 2% from about 3.7 on). The sample as a whole holds a higher share of the highest values than the screen did.

This experiment concerns the target T1, UNK ZnF1-3. The experiment can be described thus: nsRBNS (natural sequence RNA bind-n-seq); RBNS binding buffer (assumed for nsRBNS): 25 mM Tris pH 7.5, 150 mM KCl, 3 mM MgCl2, 0.01% Triton X-100, 500 ug/ml BSA, 20 U/ml SUPERase-In, 4 C; UNK is unkempt and MSI1 is Musashi-1; names of the RNAs are library labels; protein concentration not given here; high values mean tight binding.
B1 came in with a binding signal of 0.806 enrichment R.
Molecule B2 gave a binding signal of 0.755 enrichment R.
Next, B3: 5.84 enrichment R.
Next, B4: 5.73 enrichment R.
As for B5, the binding signal was 1.06 enrichment R.
B6 came in with a binding signal of 1.01 enrichment R.
Next, B7: 1.46 enrichment R; B8: 1.05 enrichment R.
Molecule B9 had a binding signal of 1.52 enrichment R.
The molecule B10 gave a binding signal of 0.773 enrichment R.
Next, B11: 0.859 enrichment R.
Next, B12: 4.8 enrichment R; B13: 3.61 enrichment R; B14: 4.2 enrichment R.

The values are drawn from paper PMC12136788.
